# Compound activity from PubChem.
# Glioma ERSR ind = ER stress response induction in glioma | U87-MG GRP78 promoter luciferase reporter, 16 h | Potency, µM, most hits filed as activators | 420,000 tested, 0.02% active | AID 602332; note: series mostly up to about 76 µM; nearly all actives have a fitted effect of over 35% in size
#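 Stably transfected U87-MG glioma cells carrying a GRP78-based luciferase sensor; 16 h compound incubation. Luminescence end-point read 10 min after Bright-Glo addition at room temperature.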
# VDR inh = inhibitors of human vitamin D receptor. 400,000 tested, 0.93% active. Potency, µM, actives largely listed as inhibitors. AID 504847. VDR-SRC2-3 peptide fluorescence polarization, 2 h
# Target sequence (P11473 whole entry, looked up): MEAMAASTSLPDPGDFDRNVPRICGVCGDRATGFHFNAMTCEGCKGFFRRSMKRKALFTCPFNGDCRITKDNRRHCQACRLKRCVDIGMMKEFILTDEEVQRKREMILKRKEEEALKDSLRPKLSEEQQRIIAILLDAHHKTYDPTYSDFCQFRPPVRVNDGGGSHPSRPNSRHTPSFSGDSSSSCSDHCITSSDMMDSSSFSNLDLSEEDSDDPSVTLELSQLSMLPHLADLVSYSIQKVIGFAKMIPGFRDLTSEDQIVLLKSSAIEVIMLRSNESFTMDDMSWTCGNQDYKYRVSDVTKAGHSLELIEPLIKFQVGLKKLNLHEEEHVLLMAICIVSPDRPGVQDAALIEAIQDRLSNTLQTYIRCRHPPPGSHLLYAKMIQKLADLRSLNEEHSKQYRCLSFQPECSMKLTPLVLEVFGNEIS
#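 Fluorescence polarization assay of small-molecule disruption of VDR binding to coregulator peptide SRC2-3. Compounds and controls pin-transferred, then read after 2 h incubation at ambient room temperature.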
# ALOX12 inh = inhibitors of human 12S-lipoxygenase ALOX12; P18054; purified 12hLO, xylenol orange hydroperoxide absorbance; Potency, µM (titrated, usually from 108 µM), usual class: inhibitors; 580,000 tested, 1.1% active; AID 1671190
#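 Purified human 12hLO at 150 nM in 25 mM Hepes, 0.01% Triton X-100, pH 7.0, preincubated 15 min at room temperature with compound. Reaction started with 40 uM arachidonic acid, 30 min at room temperature. Hydroperoxide measured by Fe-xylenol orange, 573/405 nm absorbance ratio.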
# Sfp PPTase inh = inhibitors of Bacillus subtilis Sfp phosphopantetheinyl transferase; AID 1490; Biochemical Sfp PPTase activity, qHTS; Q9F4F7; 310,000 tested, 3.5% active; Potency, µM, actives largely listed as inhibitors;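 note: the enzyme is Sfp with the accession as filed and its product quenches rhodamine fluorescence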
#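 After 15 min at room temperature with compound, 15 nM Sfp received 5 uM rhodamine-CoA plus 12.5 uM BHQ-2-ybbR (50 mM Hepes pH 7.6, 10 mM MgCl2). Rate came from the fluorescence difference over 30 min, ex 525/em 598 nm.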
# G9a inh = G9a (human) methyltransferase inhibition; 350,000 tested, 8.8% active; G9a H3K9 monomethylation, AlphaScreen, 2 h; Q96KQ7; Potency, µM (series often up to 102 µM), actives largely listed as inhibitors; AID 504332; note: nearly all actives have a fitted effect of over 75% in size
# Target sequence (Q96KQ7 913-1193 limits assumed): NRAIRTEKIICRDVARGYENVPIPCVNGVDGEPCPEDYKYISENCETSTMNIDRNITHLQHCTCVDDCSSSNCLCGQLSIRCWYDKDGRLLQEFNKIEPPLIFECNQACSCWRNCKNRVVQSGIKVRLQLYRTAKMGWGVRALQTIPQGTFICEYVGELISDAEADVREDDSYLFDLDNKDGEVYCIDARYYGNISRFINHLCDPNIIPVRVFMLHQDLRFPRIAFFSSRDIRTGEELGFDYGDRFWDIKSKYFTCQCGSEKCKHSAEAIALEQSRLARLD
#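 Using a bead-based AlphaScreen, monomethylated H3K9 product from 2 h room-temperature reactions (G9a 20 nM, peptide 500 nM, SAM 20 uM) was detected with 0.5 ug/mL rabbit anti-H3K9me1 antibody.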
# Hits are given with their value; 0 = inactive; ? = inconclusive; - = no result given; [ ] = another dose, or the depositor's remark. Only a selection was taken, and hits are over-represented in it overall. Calls come from the whole dose curve; as a rule, active = well fitted curve in the direction sought with a large enough effect; inconclusive = small, poorly fitted or top-dose-only effect, or another doubt; inactive = no such curve, though single readings can be large; an effect the other way counts as inactive or inconclusive.
SMILES,Glioma ERSR ind,VDR inh,ALOX12 inh,Sfp PPTase inh,G9a inh
CCOc1cc(/C=C/C(=O)OCc2cccc(C)c2)cc(Cl)c1OC,-,-,0,-,-
Cc1nc(NCC(C)C)sc1C(=O)NCc1ccncc1,-,-,0,-,-
Cc1ccc(NC(=S)NC(=O)c2ccc(F)cc2)cc1S(=O)(=O)Nc1cccc(Cl)c1,0,0,13µM,0,?
CC1CCCN(CC(=O)Nc2ccc(S(=O)(=O)N3CCCCC3)cc2)C1 (stereo unspecified),0,0,0,0,0
COc1ccc(/C=C/C=C2\N=C(SC)SC2=O)cc1,0,0,0,45µM,3.5µM
COc1ccccc1Nc1cc(C)nc2c(C)ccc([N+](=O)[O-])c12,0,0,0,0,25µM
O=C(c1cccc(NS(=O)(=O)c2ccc(Br)cc2)c1)N1CCN(c2ccccc2O)CC1,0,0,?,-,50µM
COC(=O)c1ccc(Cl)cc1NC(=O)/C=C/c1ccc(C)o1,0,0,?,25.1µM,?
Cc1ccc2c(=O)cc(C(=O)Nc3cccc(C(F)(F)F)c3)oc2c1,-,-,0,-,-
CC(N)=NCCCC[C@H](N)C(=O)O,0,0,?,0,-
Fc1c(F)c(F)c(/C=N/NC(=S)Nc2cccnc2)c(F)c1F,0,0,0,0,0[12.7 µM]
C=CCn1c(Cc2nc3ccccc3[nH]2)n[nH]c1=S,0,0,0,0,2µM
Cc1ccc(Nc2nc(N)nc(CN3CCN(C(=O)c4ccco4)CC3)n2)cc1Cl,0,0,0,0,50µM
O=C(CSc1nnc(-c2ccccn2)n1Cc1ccco1)c1ccccc1,0,0,?,0,40µM
N#CC1(NC(=O)CSc2nccn2C2CC2)CCCCC1,-,-,0,-,-
CC(C(=O)c1c[nH]c2ccccc12)N1CCC(C(N)=O)CC1 (stereo unspecified),-,-,0,-,-
CCOCc1nnc(NC(=O)c2cc(Cl)ccc2OC)s1,0,0,?,35.5µM,6.31µM
CCCCCn1c(SCCc2ccccc2)nc2c1c(=O)[nH]c(=O)n2C,0,0,0,0,0
CCOC(=O)c1c(NC(=O)C2COc3ccccc3O2)sc(C(C)=O)c1C (stereo unspecified),0,0,0,0,50µM
COCc1cc(N2CCc3onc(-c4cccc5ccccc45)c3C2)ncn1,-,-,0,-,-
CC(C)c1nnc(NC(=O)c2cccc3ncccc23)s1,-,-,0,-,-
CN(Cc1ccccc1)C(=O)Nc1ccc2oc(C3CC3)nc2c1,-,-,0,-,-
Cc1sc2nc(CSC(C)C(=O)Nc3ccccn3)[nH]c(=O)c2c1C (stereo unspecified),0,0,?,-,7.9µM
COc1cc(C2NC(=O)c3ccccc3O2)cc(OC)c1OC (stereo unspecified),0,0,0,0,0
CCOC(=O)c1sc(NC(=O)CN2CCN(c3ccc(OC)cc3)CC2)nc1C,0,0,0,0,40µM
SMILES,Glioma ERSR ind,VDR inh,ALOX12 inh,Sfp PPTase inh,G9a inh
Cc1nc2cc(NC(=O)CC3(C(=O)O)CCCCC3)ccc2o1,-,-,0,-,-
COCc1ccc(CN2CCCC(C(=O)Nc3cccc(-n4cccn4)c3)C2)o1 (stereo unspecified),-,-,0,-,-
O=[N+]([O-])c1cccc(S(=O)(=O)Nc2nc3ccccc3nc2Nc2cccc(S(=O)(=O)N3CCCCC3)c2)c1,0,0,?,0,40µM
CSc1nc2n(n1)C(c1cccc(Cl)c1)C1=C(CCCC1=O)N2 (stereo unspecified),-,-,0,-,-
Cc1ccc(C(C)C)c(OCc2nn(CC(=O)c3ccc(Cl)cc3)c3[n+]2CCCCC3)c1,0,0,0,32µM,0
Cn1nc(C(=O)N2CCN(c3ccccc3Cl)CC2)c2ccccc2c1=O,-,-,0,-,-
COc1cc(C2CC(=O)Oc3ccc(O)cc32)cc(OC)c1OC (stereo unspecified),50µM,0,-,50µM,16µM
C=CCn1c(C)cc(C2=NNC(=NC(C)(C)C)SC2)c1C,0,0,0,56µM,?
O=C(O)c1cc(NCc2c(F)cccc2Cl)ccc1N1CCOCC1,0,0,0,0,12.6µM
CCOC(=O)c1c(C)n(-c2ccc(C)cc2)c2c(CC(C)=O)c(Br)c(OC)c(O)c12,0,0,0,0,0
C=CCn1c(SCc2nc3sc(C(=O)O)c(C)c3c(=O)[nH]2)nnc1-c1ccc(C(C)(C)C)cc1,0,0,0,28.2µM,14.1µM
COc1ccc(CNc2ccc(Cl)cc2)cc1Cn1ccnc1,0,0,0,0,35.5µM
CNC(=O)N1CCC(C2CCN(C(=O)c3ccc(Cl)s3)C2)CC1 (stereo unspecified),-,-,0,-,-
COc1cc(C(=O)NNC(=S)NC(=O)/C=C/c2ccccc2)cc(OC)c1OC,0,0,?,0,32µM
CCOC(=O)c1cc(S(=O)(=O)Nc2c(C)cc(C)cc2C)[nH]n1,0,0,?,-,18µM
COc1ccccc1N1CCN(/N=C/c2ccc(OC)c(OC)c2OC)CC1,0,0,0,0,35µM
Cc1cc(-n2nnnc2N2CCN(C(=O)Nc3ccc(C)c(F)c3)CC2)ccc1F,-,-,0[6.33 µM],-,-
CN1CCCCCCN(C(=O)c2nccc3ccccc23)[C@H]2CCC[C@H]2C1=O,-,-,0,-,-
Cc1cc(/C=C2/C(=N)N3C(c4ccccc4)=CSC3=NC2=O)c(C)n1-c1ccc(Cl)cc1,0,0,0,-,-
CC(=O)Nc1ccc(-c2csc(NC(=O)c3ccc(C)o3)n2)cc1,0,0,0,0,45µM
COCC1CN(S(=O)(=O)Cc2ccc(C)c(C)c2)CC12CCNCC2 (stereo unspecified),-,-,0,-,-
COc1cc(CN2CCN(Cc3ccco3)CC2)cc(OC)c1,0,0,?,?,8.9µM
CCNc1c(NS(=O)(=O)c2ccc(F)c(C)c2)c(=O)oc2ccccc12,-,-,0,-,-
C=C(C)CCC(C)N1CCC(n2nccc2NC(=O)CCCc2ccccc2)CC1 (stereo unspecified),0,0,0,0,79.4µM
CCOC(=O)c1ccccc1NC1c2ccccc2C(=O)N1C1CCN(C(=O)OCC)CC1 (stereo unspecified),0,0,0,0,40µM
SMILES,Glioma ERSR ind,VDR inh,ALOX12 inh,Sfp PPTase inh,G9a inh
CCN(CC)c1ccc(C(=C2C=CC(=[N+](CC)Cc3cccc(S(=O)(=O)[O-])c3)C=C2)c2ccc(N(CC)Cc3cccc(S(=O)(=O)O)c3)cc2)cc1,0,12.6µM,-,?,-
CC(C)(C)NC(=O)C(=O)NCc1ccccn1,0,0,0,0,0
CC1(C)Cc2c(sc3ncnc(NN)c23)CO1,0,0,0,39.8µM,0
Cc1ccc(-c2n[nH]c(=S)n2/N=C/c2ccc(C)s2)cc1,0,0,16µM,0,0[0.501 µM]
N#Cc1ccc(-c2nc(C3CC(=O)N(c4ccc(Cl)cc4)C3)no2)cc1 (stereo unspecified),-,-,13µM,-,-
COC(=O)CN1C(=O)CSc2ccc(S(=O)(=O)Nc3cccc(OC)c3)cc21,-,-,0,-,-
CCCc1nnc(NC(=O)CS(=O)(=O)c2ccccc2)s1,0,0,0,0,?
COc1ccc(C2C(C#N)=C(N)Oc3cc(C)n(Cc4ccc5c(c4)OCO5)c(=O)c32)cc1 (stereo unspecified),-,-,0,-,-
NC(=O)CCNc1ccccc1Cl,-,-,0,-,-
CN(C)CCN(C(=O)c1cccc2ccccc12)c1nc2cc3c(cc2s1)OCO3,0,0,?,79.4µM,-
COc1cccc(=O)c2c(C)n(-c3ccc(C(=O)O)cc3)c(C)c12,0,0,0,4.5µM,?
CCOc1cc(-c2nc(C)c(C(C)=O)n2O)ccc1OCC(=O)Nc1ccc(F)cc1,0,0,0,0,50µM
